Experimental data taken from PubChem BioAssay AID1159580 (chemical genetic matrix, 2015).
Where “and” joins values, the source holds several entries; their conditions need not be identical. Identical values can stand only once. Among all 5,500 compounds or so, about 2,000 (36%) were called active. Inconclusive results (about 18%) are left out. The list shows a part of the results. A number with no mark means an inactive call. Rule as the data show it: active = normalized growth mostly below about 0.91 (no sharp cut-off); inconclusive = no clear call, values can overlap the other calls; inactive = mostly above about 0.92.

Experiment: chemical genetic growth profiling, strain panel (AID 1159580);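 also: tested at 20 µM; growth read once vehicle control cultures reached saturation at 30 °C; 1 = growth at the plate median or of vehicle wells; lower values mean less growth of the strain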
Details: S. cerevisiae deletion strains, growth OD

C[C@@H]1CC[C@H]2[C@@H](C)C(O)O[C@@H]3O[C@@]4(C)CC[C@@H]1[C@]32OO4 (some centres not stated)
normalized growth (locus YAL013W, strain DEP1, active compounds read low): 0.528 (active)
normalized growth (locus YAL021C, strain ccr4, active compounds read low): 0.507 (active)
normalized growth (locus YAL026C, strain drs2, active compounds read low): 0.358 (active)
normalized growth (locus YAL030W, strain snc1, active compounds read low): 0.319 (active)
normalized growth (locus YBL061C, strain skt5, active compounds read low): 0.337 (active)
normalized growth (locus YBR009C, strain hhf1, active compounds read low): 0.215 (active)
normalized growth (locus YBR021W, strain FUR4, active compounds read low): 0.857
normalized growth (locus YBR023C, strain chs3, active compounds read low): 0.331 (active)
normalized growth (locus YBR171W, strain sec66, active compounds read low): 0.608 (active)
normalized growth (locus YBR229C, strain ROT2, active compounds read low): 0.7 (active)
normalized growth (locus YBR231C, strain swc5, active compounds read low): 0.253 (active)
normalized growth (locus YBR279W, strain paf1, active compounds read low): 0.276 (active)
normalized growth (locus YCL011C, strain gbp2, active compounds read low): 0.231 (active)
normalized growth (locus YCL016C, strain dcc1, active compounds read low): 0.275 (active)
normalized growth (locus YCL029C, strain bik1, active compounds read low): 0.325 (active)
normalized growth (locus YCL061C, strain MRC1, active compounds read low): 0.312 (active)
normalized growth (locus YCL069W, strain vba3, active compounds read low): 0.315 (active)
normalized growth (locus YCR088W, strain abp1, active compounds read low): 0.321 (active)
normalized growth (locus YDL005C, strain med2, active compounds read low): 0.448 (active)
normalized growth (locus YDL035C, strain GPR1, active compounds read low): 0.295 (active)
normalized growth (locus YDL040C, strain nat1, active compounds read low): 0.408 (active)
normalized growth (locus YDL074C, strain BRE1, active compounds read low): 0.556 (active)
normalized growth (locus YDL101C, strain DUN1, active compounds read low): 0.325 (active)
normalized growth (locus YDL134C, strain PPH21, active compounds read low): 0.314 (active)
normalized growth (locus YDL185W, strain tfp1, active compounds read low): 0.139 (active)
normalized growth (locus YDL192W, strain arf1, active compounds read low): 0.547 (active)
normalized growth (locus YDR001C, strain nth1, active compounds read low): 0.377 (active)
normalized growth (locus YDR069C, strain doa4, active compounds read low): 0.386 (active)
normalized growth (locus YDR101C, strain arx1, active compounds read low): 0.459 (active)
normalized growth (locus YDR137W, strain rgp1, active compounds read low): 0.348 (active)
normalized growth (locus YDR150W, strain NUM1, active compounds read low): 0.262 (active)
normalized growth (locus YDR159W, strain sac3, active compounds read low): 0.471 (active)
normalized growth (locus YDR162C, strain NBP2, active compounds read low): 0.356 (active)
normalized growth (locus YDR195W, strain ref2): 0.54 (active)
normalized growth (locus YDR297W, strain sur2, active compounds read low): 0.384 (active)
normalized growth (locus YDR318W, strain mcm21, active compounds read low): 0.258 (active)
normalized growth (locus YDR334W, strain swr1, active compounds read low): 0.276 (active)
normalized growth (locus YDR335W, strain msn5, active compounds read low): 0.492 (active)
normalized growth (locus YDR388W, active compounds read low): 0.316 (active)
normalized growth (locus YDR392W, strain spt3, active compounds read low): 0.133 (active)
normalized growth (locus YDR502C, strain sam2, active compounds read low): 0.415 (active)
normalized growth (locus YEL003W, strain gim4, active compounds read low): 0.237 (active)
normalized growth (locus YEL037C, strain rad23, active compounds read low): 0.407 (active)
normalized growth (locus YEL061C, strain CIN8 (second series), active compounds read low): 0.295 (active)
normalized growth (locus YEL061C, strain CIN8, active compounds read low): 0.302 (active)
normalized growth (locus YER015W, strain faa2, active compounds read low): 0.179 (active)
normalized growth (locus YER016W, strain bim1, active compounds read low): 0.235 (active)
normalized growth (locus YER110C, active compounds read low): 0.275 (active)
normalized growth (locus YER111C, strain swi4, active compounds read low): 0.5 (active)
normalized growth (locus YER155C, strain BEM2 (second series), active compounds read low): 0.568 (active)
normalized growth (locus YER155C, strain BEM2, active compounds read low): 0.345 (active)
normalized growth (locus YER167W, strain BCK2, active compounds read low): 0.198 (active)
normalized growth (locus YFR010W, strain ubp6, active compounds read low): 0.391 (active)
normalized growth (locus YGL078C, strain dbp3, active compounds read low): 0.477 (active)
normalized growth (locus YGL086W, strain mad1, active compounds read low): 0.279 (active)
normalized growth (locus YGL167C, strain pmr1, active compounds read low): 0.781 (active)
normalized growth (locus YGL173C, strain kem1, active compounds read low): 0.729 (active)
normalized growth (locus YGL227W, strain vid30, active compounds read low): 0.254 (active)
normalized growth (locus YGL240W, strain doc1, active compounds read low): 0.23 (active)
normalized growth (locus YGL248W, strain PDE1, active compounds read low): 0.282 (active)
normalized growth (locus YGL253W, strain hxk2, active compounds read low): 0.251 (active)
normalized growth (locus YGR078C, strain PAC10, active compounds read low): 0.527 (active)
normalized growth (locus YGR135W, strain pre9, active compounds read low): 0.653 (active)
normalized growth (locus YGR229C, strain SMI1, active compounds read low): 0.286 (active)
normalized growth (locus YGR252W, strain gcn5, active compounds read low): 0.665 (active)
normalized growth (locus YHR013C, strain ard1, active compounds read low): 0.234 (active)
normalized growth (locus YHR027C, strain rpn1, active compounds read low): 0.221 (active)
normalized growth (locus YHR030C, strain SLT2, active compounds read low): 0.252 (active) and 0.332 (active)
normalized growth (locus YHR079C, strain IRE1 (second series), active compounds read low): 0.359 (active)
normalized growth (locus YHR079C, strain IRE1, active compounds read low): 0.3 (active)
normalized growth (locus YHR094C, strain hxt1, active compounds read low): 0.388 (active)
normalized growth (locus YHR129C, strain ARP1, active compounds read low): 0.331 (active)
normalized growth (locus YHR142W, strain chs7, active compounds read low): 0.284 (active)
normalized growth (locus YHR200W, strain rpn10, active compounds read low): 0.562 (active)
normalized growth (locus YIL066C, strain RNR3, active compounds read low): 0.229 (active)
normalized growth (locus YIL073C, strain SPO22, active compounds read low): 0.308 (active)
normalized growth (locus YIL125W, strain kgd1, active compounds read low): 0.411 (active)
normalized growth (locus YIR030C, strain dcg1, active compounds read low): 0.381 (active)
normalized growth (locus YJL092W, strain hpr5, active compounds read low): 0.346 (active)
normalized growth (locus YJL095W, strain BCK1 (second series), active compounds read low): 0.267 (active)
normalized growth (locus YJL095W, strain BCK1, active compounds read low): 0.298 (active) and 0.302 (active)
normalized growth (locus YJL115W, strain asf1, active compounds read low): 0.443 (active)
normalized growth (locus YJL129C, strain trk1, active compounds read low): 0.538 (active)
normalized growth (locus YJL134W, strain LCB3, active compounds read low): 0.589 (active)
normalized growth (locus YJL154C, strain vps35, active compounds read low): 0.42 (active)
normalized growth (locus YJL164C, strain tpk1, active compounds read low): 0.248 (active)
normalized growth (locus YJL166W, strain qcr8, active compounds read low): 0.167 (active)
normalized growth (locus YJL168C, strain set2, active compounds read low): 0.422 (active)
normalized growth (locus YJL187C, strain SWE1 (second series), active compounds read low): 0.392 (active)
normalized growth (locus YJL187C, strain SWE1, active compounds read low): 0.299 (active)
normalized growth (locus YJR043C, strain POL32, active compounds read low): 0.369 (active)
normalized growth (locus YJR066W, strain TOR1, active compounds read low): 0.319 (active)
